# PubChem BioAssay AID504884 (Broad Institute, 2011)
# In all, about 360,000 compounds went through this assay and about 230 (0.064%) were called active. The full list was thinned out, with actives kept by preference. Unmarked numbers belong to inactive results. No stated cut-off is given here; in the data, active means activity above about 50% (passing the limit was not always enough); inconclusive means no clear call, values can overlap the other calls.
# Test system: DNA topoisomerase I (Yersinia pestis CO92)
# Experiment: Yersinia pestis topoisomerase I inhibitors, primary screen, biochemical, cleavage product accumulation, plate reader, single point (AID 504884)
# Details: Y. pestis Topo-I cleavage product accumulation, at 10 µM, hits give high values
row,Compound,activity
1,Cc1ccccc1N1CC(C(=O)Nc2ccc(S(=O)(=O)N3CCCC3)cc2)CC1=O (stereo unspecified),10.6%
2,CCN(CC)S(=O)(=O)c1ccc(OC(C)C)c(N)c1,9.36%
3,CCCCn1c(N)c(N(CCOC)C(=O)COc2c(C)cccc2C)c(=O)[nH]c1=O,-2.82%
4,O=[N+]([O-])c1ccc(S(=O)(=O)Nc2cccc(-c3ccc(N4CCCC4)nn3)c2)cc1,21.6%
5,Cc1ccc(Cl)cc1NC(=O)C1CCN(S(C)(=O)=O)CC1,6.58%
6,Cc1ccccc1-c1nc(CS(=O)(=O)CC(=O)N2CCc3ccccc3C2)c(C)o1,32.1%
7,Fc1ccc(Br)cc1/C=N/n1cnnc1,1.69%
8,O=C1CC[C@H](O)CCN1[C@H](CSc1ccc(Br)cc1)Cc1ccccc1,10.9%
9,O=C(NCC(F)(F)F)Nc1nnc(C(F)(F)F)s1,11.4%
10,CCN(CC)P(=O)(Oc1cccc(C)c1)N(CC)CC,2.59%
11,Cc1nc(-c2ccc(F)cc2)c(CC(=O)N(C)CC(=O)Nc2c(C)cccc2C)s1,0.373%
12,COc1ccc(S(=O)(=O)NCC2CCCN(C(=O)c3occc3C)C2)cc1 (stereo unspecified),0.202%
13,FC(F)(F)C1CCCN(c2nsc3ccccc23)C1 (stereo unspecified),4.11%
14,CCCCNC(=O)c1ccccc1NC(=O)c1ccccc1N(C)S(C)(=O)=O,8.01%
15,CC1CC(C)CN(c2ccc(S(=O)(=O)N3CCOCC3)cc2)C1 (stereo unspecified),31.2%
16,CCN(CC)S(=O)(=O)c1ccc(N2CCOCC2)c(NC(=O)C(C)Oc2ccc(F)cc2)c1 (stereo unspecified),18%
17,COC(=O)Nc1ccc(S(=O)(=O)N2CCN(CCN3C(=O)C4C5C=CC(C5)C4C3=O)CC2)cc1 (stereo unspecified),0.176%
18,Cc1ccc(C)c(N(CC(=O)NCc2ccco2)C(=O)CCC(=O)Nc2ccccn2)c1,18.9%
19,CCOc1ccc(S(=O)(=O)N2CCC(c3ccccc3)CC2)cc1C(=O)O,-7.32%
20,COc1ccccc1N1CC(C(=O)Nc2nnc(SCC(=O)NC(C)C)s2)CC1=O (stereo unspecified),6.4%
21,O=C(NC(c1ccc(Cl)cc1)P(=O)(Oc1ccccc1)Oc1ccccc1)OCc1ccccc1 (stereo unspecified),-6.44%

row,Compound,activity
1,Cc1ccc(S(=O)(=O)N2CCC(Oc3ccc(-n4cnnn4)cc3)CC2)cc1,9.39%
2,O=C(COc1ccc(F)cc1)N(CC1=CCS(=O)(=O)C1)c1ccccc1,3.66%
3,Cc1nnc(SCC(=O)NC(=O)NC2CCCC2)n1N,-5.78%
4,COC(=O)[C@@H]1C[C@@]2(O)[C@H](O)[C@H](O)[C@H](O)C[C@H]2N1Cc1ccc(C(C)(C)C)cc1,1.65%
5,CN(C(=O)COC(=O)CCCc1c[nH]c2ccccc12)c1c(N)n(Cc2ccccc2)c(=O)[nH]c1=O,15%
6,COc1cc(C(=O)OCCCN2CCOCC2)cc(OC)c1OC,-0.169%
7,O=S(=O)(O)c1cc2onnc2c2ccccc12,-2.58%
8,O=c1c2ccccc2ncn1CCCCOc1ccccc1F,5.21%
9,COc1ccc(CN2CCN(C(=O)c3cc(C4CC4)nn3-c3ccccc3)CC2)cc1F,29.4%
10,Cc1ccc2c(C)c(C(=O)N3CCC(N4CCC(C(=O)NC5CC5)CC4)CC3)oc2c1,-3.85%
11,O=S(=O)(Nc1ccc2[nH]ncc2c1)c1ccccc1Cl,5.56%
12,C=C1CCN([C@@H](Cc2ccccc2)C(=O)N2CCOCC2)S(=O)(=O)c2ccccc21,11.9%
13,CCOC(=O)c1nn(-c2cccc(C)c2)cc1C(=O)c1ccccc1,67.3% (active)
14,CCC1CCCCN1C(=O)CSc1nc2c(c(=O)n1C)SC(C)C2 (stereo unspecified),16.8%
15,COc1ccc(-n2c(Cc3cccn3C)nnc2SCC(=O)Nc2cc(C)cc(C)c2)cc1,18.8%
16,CCC(=O)NC(Nc1cc(C)ccn1)(C(F)(F)F)C(F)(F)F,-7.52%
17,CCCCNC1(C#N)CCN(Cc2ccccc2)CC1,-6.77%
18,COc1ccc2c(c1)CCc1cn3ncc(C#N)c3nc1-2,5.21%
19,CCN(C(=O)COc1ccc(C(=O)c2ccccc2)cc1)c1ccccc1,51.2% (active)
20,CSc1cccc(NC(=S)N(Cc2ccccc2)Cc2ccccn2)c1,9.55%
21,Cc1cc(OCC(=O)NCC(O)c2ccccc2)c2c(C)c(C)c(=O)oc2c1 (stereo unspecified),-1%

row,Compound,activity
1,COCCCNC(=O)C1CC(=O)N(CCc2ccc(F)cc2)C1 (stereo unspecified),-2.65%
2,COc1cc([N+](=O)[O-])ccc1NC(=O)COC(=O)CCOc1ccc(C)cc1,-0.7%
3,O=C1CSC(c2cccc(F)c2)N1c1ccccc1F (stereo unspecified),-2.91%
4,Cc1ccc(OCC(=O)Nc2ccccc2C(=O)NC2CC2)cc1,-5.78%
5,Cc1cc(Cl)c(S(=O)(=O)NCc2cccnc2)cc1OCC(N)=O,-1.35%
6,Cc1ccc(S(=O)(=O)NCC(=O)NNC(=O)c2ccc(Br)cc2)cc1C,9.73%
7,Cc1cc2nc(C(F)(F)F)cc(-c3cccs3)n2n1,-15.7%
8,CC1CN(/C=C/C(=O)C(F)(F)F)CC(C)O1 (stereo unspecified),5.75%
9,COc1cc(OC)cc(-c2cc3nc(C4CCN(C(=O)OC(C)(C)C)CC4)cc(=O)n3[nH]2)c1,2.04%
10,COc1ccc(CN2CCC(n3nccc3NC(=O)CCCc3ccccc3)CC2)cc1C,18.3%
11,CC(=O)Oc1ccc(OC(C)=O)c2c1C1C=CC2CC1,-5.11%
12,COc1ccc(N2CC(C)Cn3c2nc2c3c(=O)n(Cc3ccccc3F)c(=O)n2C)c(OC)c1 (stereo unspecified),14.8%
13,Cc1cccn2cc(-c3cccc(S(=O)(=O)N4CCCCC4)c3)nc12,23.2%
14,CC(NC(=O)c1ccccc1C(=O)O)c1ccc(-n2ccnc2)cc1 (stereo unspecified),-18%
15,COc1ccccc1CNC(=O)CNC(=O)c1cn(-c2ccccc2OC)c(=O)c2ccccc12,2.16%
16,C=CCN(C(=O)c1cc(C)cc(C)c1)C1(C(=O)Nc2ccccc2)CCN(C(C)C)CC1,-1.88%
17,Fc1ccc2cnc(-c3ccccc3)cc2c1,5.85%
18,Cc1cccc(OP(=O)(Oc2cccc(C)c2)OC(c2ccccc2)C(F)(F)F)c1 (stereo unspecified),60.4% (active)
19,CC(C)(CNC(=O)CNC(=O)C1CCCCC1)N1CCOCC1,-0.69%
